Drawing on PubChem BioAssay AID1645851 (National Center for Advancing Translational Sciences (NCATS), 2021), this text covers activity change for 56 molecules.

Values joined by “and” are separate entries in the source; they are usually repeats but may differ in a detail not shown here. Identical values can stand only once. The whole screen tested about 140,000 compounds, of which about 1,200 (0.86%) were called active. Cut-off read from the data, not from the text of the source: active = activity change below about -25%; inactive = the rest. The sample as a whole holds a higher share of actives than the screen did. Some structures have more than one record in an assay (separate samples or runs), and their calls can disagree.
% is set by controls: 0 for no effect and ±100 for the full control effect.

Chain of Inositol hexakisphosphate kinase 1 (Homo sapiens) (Q92551 whole entry, looked up): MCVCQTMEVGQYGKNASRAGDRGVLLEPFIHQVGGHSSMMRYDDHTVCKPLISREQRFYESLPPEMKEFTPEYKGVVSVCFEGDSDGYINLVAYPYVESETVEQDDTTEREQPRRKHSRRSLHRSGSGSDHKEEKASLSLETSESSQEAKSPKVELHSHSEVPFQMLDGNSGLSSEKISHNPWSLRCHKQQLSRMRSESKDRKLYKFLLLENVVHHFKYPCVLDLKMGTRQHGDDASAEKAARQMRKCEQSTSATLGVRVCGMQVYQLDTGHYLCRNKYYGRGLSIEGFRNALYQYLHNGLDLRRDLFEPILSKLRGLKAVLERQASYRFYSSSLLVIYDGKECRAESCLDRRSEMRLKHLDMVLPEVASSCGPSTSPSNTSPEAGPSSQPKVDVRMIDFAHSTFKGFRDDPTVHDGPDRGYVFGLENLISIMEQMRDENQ

The assay addresses Inositol hexakisphosphate kinase 1 (Homo sapiens) (UniProt Q92551). Kind of assay: Primary qHTS assay for small molecule inhibitors of Inositol hexaphosphate kinase 1 (IP6K1). Note: series mostly up to about 58 µM. The settings on record: ADP-Glo luminescence, 2 h, stronger effect = lower value. Summed up: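 ADP-Glo luminescence measures ADP made by human IP6K1 during a 2 h RT reaction with ATP/IP6 (mix at 1.3 mM/130 uM); top library doses 57.5 and 19.1 uM final.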
Consider `COc1ccc2ncc3c(-c4ccc(C)c(C)c4)nn(CC(=O)NC4CCCC4)c3c2c1`, for which the activity change is -25.8% (active).

For the molecule `Cc1ccc2c(c1)N(CC(=O)NCCCN1CCCCC1)C(=O)c1cccnc1O2`, the activity change is -101% (active).

In the case of `COc1ccc(-c2nn(CC(=O)NC3CCCC3)c3c2cnc2ccc(F)cc23)cc1`, the activity change is 19.4% (inactive).

On to `CCc1ccccc1NC(=O)c1ccc(F)c(S(=O)(=O)NC2CCCCCC2)c1`, for which the activity change is 15.5% (inactive).

As for `COc1ccc(C2Cn3nnc(C(=O)N4CCN(C(=O)c5cccc(Cl)c5)CC4)c3CO2)cc1` (stereo unspecified), the activity change was 2.61% (inactive).

For `Cc1ccc(C)c(NC(=O)C2CCCN(S(=O)(=O)c3cn(C)cn3)C2)c1` (stereo unspecified), the activity change is 5.66% (inactive).

Consider `CCOc1cccc(CC(=O)N2CCc3c([nH]c4ccccc34)C2c2ccc(F)cc2)c1OCC` (stereo unspecified), for which the activity change was 2.13% (inactive).

In the case of `O=C(C1CCN(Cc2ccccc2-c2ccccc2F)CC1)N1CCC(c2ccccc2)CC1`, the activity change is 20.1% (inactive).

As for `c1cc(-c2nc3ccncc3[nH]2)ccn1`, the activity change is 3.83% (inactive) and 13.8% (inactive).

On to `COc1ccc(-c2cc(C(=O)NCC(F)(F)F)c3c(C4CCCN4)nn(C)c3n2)cc1` (stereo unspecified), for which the activity change was -2.22% (inactive).

For the molecule `CC(C)OCCCNC(=O)c1cc(-c2ccc(C(F)(F)F)cc2)nc2c1cnn2C`, the activity change is -2.02% (inactive).

In the case of `COc1ccc(C2Cn3nnc(C(=O)N4CCC(C(=O)NCc5ccc(C)cc5)CC4)c3CO2)cc1` (stereo unspecified), the activity change is -5.17% (inactive).

As to `O=C(OCCN1CCOCC1)c1cccnc1Nc1cccc(C(F)(F)F)c1`, the activity change was -58.6% (active).

With `CCOC(=O)c1ccc(NC(=O)CSc2nc3c([nH]c4ccccc43)c(=O)n2C)cc1`, the activity change was 32.9% (inactive).

Consider `COc1ccc(N2CC(c3noc(-c4cc(OC)c(OC)c(OC)c4)n3)CC2=O)cc1` (stereo unspecified), for which the activity change is 12.4% (inactive).

For `CC(=O)N1CCN(c2ccc3nnc(-c4ccc(C)cn4)n3n2)CC1`, the activity change was -10.9% (inactive).

Regarding `O=C1CCC2(C(=O)NCCCN3CCCC3)CCC=C2N1C1CCCC1` (stereo unspecified), the activity change was 9.28% (inactive).

For the molecule `Cc1ccccc1Cc1c(C)nc2c(C(=O)N3CCc4c(c(-c5nncn5C)nn4C)C3)cnn2c1C`, the activity change is 9.9% (inactive).

Consider `CN(C)c1ccc(CN(C)C2CCc3ccccc3C2)cc1` (stereo unspecified), for which the activity change was -16.7% (inactive).

In the case of `CN(C)C(=O)c1ccc2oc(-c3ccnc(Cl)c3)nc2c1`, the activity change is -35.6% (active).

In the case of `O=C(C1CCCN(C(=O)C2CC2)C1)N1CCC(N2CCCC2=O)CC1` (stereo unspecified), the activity change was -0.186% (inactive).

`CC(O)CNC(=O)c1ccc(-c2ncc3cnc(C4=CCOCC4)cn23)cc1` (stereo unspecified): the activity change was -10.8% (inactive).

`O=C(CN1C(=O)c2cccnc2Oc2ccc(Cl)cc21)NCCc1ccccc1`: the activity change was -2.8% (inactive).

Turning to `O=Cc1cccc(-c2cc(F)cc(F)c2)c1`, the activity change is -5.81% (inactive).

Take `CCc1ccc(NC(=O)c2cc(S(=O)(=O)NC3CCCCCC3)ccc2F)cc1`: the activity change is -6.25% (inactive).

As to `O=c1cc(-c2ccccn2)oc2c(-c3ccccc3F)nccc12`, the activity change was -14.4% (inactive).

With `CN1CC(=O)N(C2CCC2)Cc2c(NCC(C)(C)C)ncnc21`, the activity change is 15.1% (inactive).

On to `CC(C)CCNC(=O)c1cnc2c(c1)N(Cc1ccccc1)CCC2`, for which the activity change was 3.22% (inactive).

In the case of `COc1ccccc1C(=O)N1CCCC2(C1)Nc1cccnc1NC2=NCc1ccccc1` (stereo unspecified), the activity change was 6.92% (inactive).

With `COc1ccc(-c2nn(CC(=O)Nc3ccccc3F)c3c2cnc2ccc(F)cc23)cc1`, the activity change was 6.83% (inactive).

As for `O=C(c1ccccc1)N1CCNc2cnc(Nc3cccc(C(F)(F)F)c3)nc2C1`, the activity change was 4.76% (inactive).

Consider `COc1ccccc1-c1ccc(CN2CCC(NC(=O)c3ccncc3)C2)cc1` (stereo unspecified), for which the activity change was 24.3% (inactive).

Take `CSc1ccc(-c2ccc(C=O)cc2)cc1`: the activity change is -28.5% (active).

Take `O=C(NCc1ccc(F)c(F)c1)C1CCCN(Cc2cccc(-c3cccs3)c2)C1` (stereo unspecified): the activity change was 0.462% (inactive).

As for `O=C(NCC1CN(C(=O)c2cnccn2)CC12CCOCC2)N1CCCC1` (stereo unspecified), the activity change was 5.72% (inactive).

`COC(=O)c1ccc(NC(=O)CCc2c(C)nc3c(c(C)nn3-c3ccc(C)cc3)c2C)cc1`: the activity change was 33% (inactive).

Consider `COc1cc(NC(=O)Nc2cccc(CNC(=O)O[C@H]3CCOC3)c2)ccc1-c1cnco1`, for which the activity change was -31.9% (active).

Turning to `CCn1nc(CNC(=O)C2CCC(=O)N(C3CCCC3)C2)c2ccccc21` (stereo unspecified), the activity change was -2.6% (inactive).

In the case of `COc1ccccc1-c1cccc(C(=O)N2CCN(C(=O)Cc3ccc(F)cc3)CC2)c1`, the activity change is 5.42% (inactive).

For `Cc1cc(Cl)ccc1OCC(=O)N1CCc2n[nH]c(=O)n2CC1`, the activity change was -14.4% (inactive).

For the molecule `C[C@H]1[C@@H]2[C@@H](O)C([C@H](C)C(=O)NC3CCCC3)CC[C@@]2(C)CC[C@@H]1NC(=O)c1ccc(C#N)cc1` (stereo partly specified), the activity change was 8.22% (inactive).

For `O=c1c2nc(-c3ccccc3)ccc2ncn1Cc1ccccc1`, the activity change was 5.89% (inactive).

Turning to `Cc1ccc(NC(=O)c2cc(S(=O)(=O)NCCC3=CCCCC3)ccc2F)cc1C`, the activity change is -26.3% (active).

`CN(C)C[C@@H]1CN(c2ccncn2)C[C@H]1NC(=O)c1cc(C2CC2)[nH]n1`: the activity change is 3.23% (inactive).

`CCOc1ccccc1CNC(=O)c1ccc(-n2c(C)cc3c2CCC(C)C3)cc1` (stereo unspecified): the activity change was 14.3% (inactive).

As to `CC1=C(C(=O)Nc2ccccc2Cl)C(c2cccs2)n2ncnc2N1` (stereo unspecified), the activity change was -26.4% (active).

In the case of `COCCn1c(=O)n([C@H]2CCCN(C(=O)CCc3ccccc3)C2)c2ncccc21`, the activity change was 6.71% (inactive).

In the case of `Cc1ccc(CNC(=O)CCc2c(C)nc3c(c(C)nn3-c3ccccc3)c2C)cc1`, the activity change was -26.3% (active).

Regarding `CCOC(=O)c1ccc(NC(=O)c2c(NCc3cccc(OC)c3)sc3c2CCC3)cc1`, the activity change was 8.31% (inactive).

On to `O=c1cc(-c2cccnc2)oc2c(-c3ccccc3O)nccc12`, for which the activity change was -32.5% (active).

Consider `COc1ccc(-c2nc3ccncc3[nH]2)cc1`, for which the activity change is -18.1% (inactive) and -33.5% (active).

`O=S(=O)(N[C@@H]1CCOC[C@H]1Oc1ccccn1)c1ccc(Cl)s1`: the activity change is -5.56% (inactive).

On to `CN(C)CC1(O)CCC2(CCN(C(=O)c3ccc4ccccc4n3)CC2)CC1`, for which the activity change was -13.2% (inactive).

`COc1ccccc1NC(=O)C1=C(C)Nc2ncnn2C1c1sccc1C` (stereo unspecified): the activity change is -0.661% (inactive).

On to `CCc1cccc(NC(=O)c2cnc(N3CCOCC3)c3ccccc23)c1`, for which the activity change was -10.5% (inactive).

As for `Cn1c(CCC(=O)N2CC[C@H](CO)[C@H](O)C2)nc2cccnc21`, the activity change is -2.6% (inactive).
